Active and inactive are the calls of the source. Calls follow the shape of the dose curve; as a rule, active = well fitted curve in the direction sought with a large enough effect; inconclusive = small, poorly fitted or top-dose-only effect, or another doubt; inactive = no such curve, though single readings can be large or run the other way.

The assay can be described thus: qHTS for compounds that reverse cellular toxicity of Amyloid beta (A-beta) peptide in yeast: LOPAC Validation Assay (AID 720559). The note with it: yeast expressing A-beta; series mostly up to 46.1 µM. From the text: The A-beta peptide is produced by the processing of the amyloid precursor protein (APP) by two proteases, beta and gamma secretases. […] A-beta42 is regarded as the most amyloidogenic form due to its hydrophobicity; however, precisely how A-beta42 induces neurotoxicity is unclear. To understand further this biology and its potential therapeutic implications for human neurodegenerative disease, a quantitative high-throughput screen for compounds that reverse the cellular toxicity of the A-beta peptide was developed.
A yeast based screen was used because it recapitulates the salient feature of protein mis-folding disorder accurately. This cell-based phenotypic screen provides a significant, unbiased advantage by letting the compounds and models inform us which proteins or pathways are most relevant. The ideal chemical candidates would therefore have activity in both our primary yeast and secondary neuronal toxicity assays, as well as in mouse models. They will be valuable tools for dissecting diverse protein homeostasis pathologies and could potentially become the focus for future pre-clinical development. For this […] assay, inhibition of A-beta rescues the toxic effect in the yeast cell, resulting in increase of signals.
NIH Chemical Genomics Center [NCGC]
NIH Molecular Libraries Probe Centers Network [MLPCN]
Assay Submitter (PI): Susan Lindquist, Whitehead Institute, Massachusetts Institute of Technology
[1] Vassar R,et al (1999). Beta-secretase cleavage of Alzheimer's amyloid precursor protein by the transmembrane aspartic protease BACE. Science. 286: 735-741.
[2] Yan R, et al (1999). Membrane-anchored aspartyl protease with Alzheimer's disease beta-secretase activity. Nature.
Two and a half microliter / well of yeast growth medium were dispensed in a 1536 assay plate. Compounds were pinned using the Kalypsys robotic system followed by addition of 2.5 uL / well yeast solution. The assay plates were incubated at 30 C. After 48 hr, the absorbance signal at 600 nm was obtained using the PerkinElmer ViewLux plate reader to assess yeast growth. The data was normalized to the positive control of an equimolar mixture of ferric chloride (FeCl3) and clioquinol and to the negative control DMSO.
For orientation: qHTS replaces the single test concentration by a dilution series.
Regarding `CCN(CC)CCNC(=O)c1cc(S(C)(=O)=O)ccc1OC`, the call was inactive.
To `CNC1(C)C2CCC(C2)C1(C)C` (stereo not given) belongs “inactive”; to `N[C@@H](COP(=O)(O)O)C(=O)O`, “inactive”; to `O=C(O)CN(CCN(CC(=O)O)CC(=O)O)CCN(CC(=O)O)CC(=O)O`, “inactive”.
With `C(=C\c1ccccc1)/CN1CCN(C(c2ccccc2)c2ccccc2)CC1`, the call was inactive.
Consider `CCN1CCC[C@H]1CNC(=O)c1c(O)c(Cl)cc(Cl)c1OC`, for which the compound was classed as inactive.
For the compound `COC(=O)[C@H]1[C@H]2C[C@@H]3c4[nH]c5cc(OC)ccc5c4CCN3C[C@H]2C[C@@H](OC(=O)c2cc(OC)c(OC)c(OC)c2)[C@@H]1OC`, the call was inactive.
With `COCCCC/C(=N\OCCN)c1ccc(C(F)(F)F)cc1`, the result was inactive.
As to `CCC(=O)c1ccc2c(c1)N(CCCN(C)C)c1ccccc1S2`, the call was inactive.
For `COC(=O)C1=C(C)NC(C)=C(C(=O)OCCN(C)Cc2ccccc2)C1c1cccc([N+](=O)[O-])c1` (stereo not given) the value was “inactive”; for `CC(=O)[C@@]1(O)CC[C@H]2[C@@H]3CCC4=CC(=O)CC[C@]4(C)[C@H]3CC[C@@]21C`, “inactive”; for `CCN(CC)CC(=O)Nc1c(C)cccc1C`, “inactive”.
As to `FC(F)(F)c1ccccc1-n1ccnc1`, the compound was called inactive.
For `O=C(O)CP(=O)(O)O`, the compound was called inactive.
For `CCOC(=O)C1=C(C)NC(C)=C(C(=O)OC)C1c1cccc(Cl)c1Cl` (stereo not given) the value was “inactive”; for `CCN(CC)CCCN(c1ccccc1)C1Cc2ccccc2C1`, “inactive”.
Consider `Cc1ccc(Cl)c(Nc2ccccc2C(=O)O)c1Cl`, for which the outcome was inactive.
Consider `C=CCc1ccccc1OCC(O)CNC(C)C` (stereo not given), for which the call was inactive.
In the case of `CC(C)[N+](C)(CCOC(=O)C1c2ccccc2Oc2ccccc21)C(C)C`, the compound was called inactive.
Turning to `c1cnc(N2CCN(Cc3ccc4c(c3)OCO4)CC2)nc1`, the compound was called inactive.
With `Cc1ccc(/C(=C\CN2CCCC2)c2ccccn2)cc1`, the result was inactive.
To `CO[C@@]1(NC(=O)CSCC#N)C(=O)N2C(C(=O)O)=C(CSc3nnnn3C)CS[C@@H]21` belongs “inactive”.
For `Cc1nc2sccn2c(=O)c1CCN1CCC(=C(c2ccc(F)cc2)c2ccc(F)cc2)CC1` the value was “inactive”.
With `NC(=O)N1c2ccccc2C=Cc2ccccc21`, the outcome was inactive.
Take `COc1ccc([C@@H]2Sc3ccccc3N(CCN(C)C)C(=O)[C@@H]2OC(C)=O)cc1`: the call was inactive.
For `CC(C)(C)c1ccc(C(=O)CCCN2CCC(OC(c3ccccc3)c3ccccc3)CC2)cc1`, the outcome was inactive.
For `CC(C)COCC(CN(Cc1ccccc1)c1ccccc1)N1CCCC1` (stereo not given), the call was inactive.
For `CC(N=C(NC#N)Nc1ccncc1)C(C)(C)C` (stereo not given), the compound was called inactive.
Turning to `O=C(CCNNC(=O)c1ccncc1)NCc1ccccc1`, the call was inactive.
Regarding `CC(=O)Oc1cc(C(C)C)c(OCCN(C)C)cc1C`, the result was inactive.
To `NC/C=C/C(=O)O` belongs “inactive”; to `CN1CCN(C2=Nc3ccccc3Oc3ccc(Cl)cc32)CC1`, “inactive”; to `CC(C)(C)NCC(O)c1cc(O)cc(O)c1` (stereo not given), “inactive”.
Consider `COc1cc(Cc2cnc(N)nc2N)cc(OC)c1OC`, for which the compound was called inactive.
On to `CC(=O)Nc1nnc(S(N)(=O)=O)s1`, for which the result was inactive.
Take `CCN(CC)CCNC(=O)c1ccc(NC(C)=O)cc1`: the result was inactive.
Take `CC(C)(Oc1ccc(CCNC(=O)c2ccc(Cl)cc2)cc1)C(=O)O`: the compound was classed as inactive.
For `CN=C(NC#N)NCCSCc1nc[nH]c1C` the value was “inactive”; for `CN(C)CCCN1c2ccccc2Sc2ccc(C(F)(F)F)cc21`, “inactive”; for `CCn1ccnc1CC1COc2ccccc2O1` (stereo not given), “inactive”.

The record behind these values is PubChem BioAssay (NCATS).
